Calls of active or inactive are those of the source. Rule for the calls: active = hit-call score of the fitted dose curve at least 0.9, where 1 is the maximum; inactive = score below 0.9.
experiment: CCTE_Shafer_MEA_acute_per_network_burst_spike_number_std: CCTE's Neural Acute Assay for Standard Deviation of Number of Spikes in a Network Burst, Shafer Lab (AID 2284020);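 note: fitted for decrease in spike-number SD versus DMSO so actives lower it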
Description: CCTE_Shafer_MEA_acute assay is conducted using Axion Biosystems 48 well microelectrode array (MEA) plates and Maestro recording system. Each well of the MEA plate contains a grid of 16 microelectrodes embedded in the culture surface. Electrically active cells, such as neurons, can be cultured over the electrodes, and electrical activity in these cells can be recorded extracellularly. The spontaneous firing of neurons is captured from each electrode on a microsecond timescale providing both temporally and spatially precise data. […] The CCTE_Shafer_MEA_acute assay uses primary cultures of rat cortical neurons. As these cultures mature over time, neural networks develop functional activity and form cohesive networks in which electrical activity can be highly coordinated. Baseline 40-minute recordings are made on days post-plating 13 or 15, followed by a secondary 40-minute recording after chemical exposure.CCTE_Shafer_MEA_acute_per_network_burst_spike_number_std is a component of the CCTE_Shafer_MEA_acute assay. It measures the standard deviation of the number of spikes (action potential firings) in a network burst (temporally-clustered group of spikes across multiple electrodes) during a recording in a microelectrode array (MEA) using Axion Biosystems Maestro 768 channel amplifier with the AxIS adaptive spike detector. The recordings before and after chemical treatment are used to calculate a percent change in the standard deviation of the number of spikes in network bursts in each well.Data from the assay component CCTE_Shafer_MEA_acute_burst_spike_number_std was analyzed into 1 assay endpoint. This assay endpoint, CCTE_Shafer_MEA_acute_burst_spike_number_std, was analyzed in the negative analysis fitting direction relative to DMSO as the negative control and baseline of activity. Using a type of functional reporter, gain or loss-of-signal activity can be used to understand electrical activity.
Spontaneous activity in the cortical cultures was recorded using an Axion Biosystems Maestro 768 channel amplifier and Axion Integrated Studios (AxIS) v1.8 (or later) software. The amplifier recorded from all channels simultaneously (gain = 1200 x; sampling rate = 12.5 kHz/channel): raw signals were filtered with a Butterworth band-pass filter (300-5000 Hz), which filters out slower local field potentials leaving only fast potentials, i.e., "spikes", arising from extracellular currents associated with action potentials (Pine 2006; Wheeler and Nam 2011). On-line spike detection of filtered signals was conducted with the AxIS adaptive spike detector, using a threshold of 8x the root mean squared (rms) noise on each channel. Any electrodes with rms noise levels greater than 5 uV were grounded (e.g., no data were recorded). Once grounded, an electrode was grounded for the duration of the experiment. All recordings were conducted at 37 C. Wells were deemed usable if on the day of the exposure >/= 10 electrodes were active (defined as >/= 5 spikes/min). On DIV 13 or 15, a minimum of three wells from one cortical culture preparation were treated with each compound (0.03-40 uM). Prior to recording baseline activity, each mwMEA plate was placed in the Maestro at 37 C and allowed to sit for 20 min while firing rates stabilized. Baseline activity (40 min) was recorded before the addition of each compound. An additional 40 min of spontaneous activity was recorded in the presence of each compound. Changes in network parameters relative to baseline were assessed following compound treatment.

SMILES	AC50	outcome
CN(C)C(=O)C1(N2CCCCC2)CCN(CC[C@@]2(c3ccc(Cl)c(Cl)c3)CN(C(=O)c3ccccc3)CCO2)CC1	20.4 µM (active)	
O=C(O)c1ccccc1-n1cc(C(=O)O)c(=O)c2cc(Nc3c(F)cc(F)cc3Cl)c(Cl)cc21		inactive
CCN(CC)C(=O)c1cc(S(=O)(=O)Cc2ccccc2)c(N2CCC(c3ccccc3)CC2)cc1N(CC)CCN(C)C		inactive
c1ccc2n[nH]nc2c1		inactive
CC1=CC(=O)/C(=C(/C)O)C(=O)O1		inactive
CC(C)(C)c1cc(/C=C2\SC(N)=NC2=O)cc(C(C)(C)C)c1O		inactive
OC12N=C(c3ccccc3)SC1Cc1cc(Cl)ccc12 (stereo unspecified)		inactive
COc1cccc([C@H](O)C2CCN(CCc3ccc(F)cc3)CC2)c1OC	6.88 µM (active)	
CCCCOC(=O)c1ccc(O)cc1		inactive
CO[C@H]1/C=C/O[C@@]2(C)Oc3c(C)c(O)c4c(O)c(c(/C=N/N5CCN(C)CC5)c(O)c4c3C2=O)NC(=O)/C(C)=C\C=C\[C@H](C)[C@H](O)[C@@H](C)[C@@H](O)[C@@H](C)[C@H](OC(C)=O)[C@@H]1C		inactive
CC(O)CC(C)(C)O (stereo unspecified)		inactive
CC(C)(c1cc(Br)c(O)c(Br)c1)c1cc(Br)c(O)c(Br)c1		inactive
O=C1O[C@H]([C@@H](O)CO)C(O)=C1O		inactive
CC(=O)N1CCN(c2ccc(OC[C@H]3CO[C@](Cn4ccnc4)(c4ccc(Cl)cc4Cl)O3)cc2)CC1		inactive
CN(C[C@@H](CC[N+]12CCC(C3CCCCC3)(CC1)CC2)c1ccc(Cl)c(Cl)c1)C(=O)c1cc(C(F)(F)F)cc(C(F)(F)F)c1	8.89 µM (active)	
CCCCCCCCCCCCO	26.7 µM (active)	

SMILES	AC50	outcome
Cc1cn([C@H]2C[C@H](N=[N+]=[N-])[C@@H](CO)O2)c(=O)[nH]c1=O		inactive
CC[C@@H]1C[C@H](N(Cc2cc(C(F)(F)F)cc(C(F)(F)F)c2)C(C)=O)c2cc(C(F)(F)F)ccc2N1C(=O)OC(C)C		inactive
NC(=O)c1nc(-c2cccc(-c3cc(F)ccc3OCC(F)(F)C(F)(F)F)c2)n[nH]1	37.4 µM (active)	
CN1C(=O)CC[C@H]1c1cccnc1		inactive
O=c1[nH]sc2ccccc12		inactive
CCCCCCCCOC(=O)c1cc(O)c(O)c(O)c1	7.51 µM (active)	
Cc1cc2c(cc1C(F)(F)F)N(C(=O)Nc1ccc(Oc3cccnc3C)nc1)CC2		inactive
NCc1cccc(C2CCN(C(=O)c3ccc(C#Cc4ccccc4F)o3)CC2)c1	20 µM (active)	
CC/C(=C(/CC)c1ccc(O)cc1)c1ccc(O)cc1		inactive
Clc1ccccc1C(c1ccccc1)(c1ccccc1)n1ccnc1	6.71 µM (active)	
CN(C)c1ccc(C(=C2C=CC(=[N+](C)C)C=C2)c2ccc(N(C)C)cc2)cc1	2.78 µM (active)	
Cc1c2ccccc2c(C)c2c1ccc1ccccc12		inactive
COc1cc(C(=O)NC2CCN(C)CC2)ccc1Nc1ncc2c(n1)N(C1CCCC1)CC(F)(F)C(=O)N2C	15.2 µM (active)	
C[C@]12CC[C@@H]3c4ccc(O)cc4CC[C@H]3[C@@H]1CC[C@H]2O		inactive
CCN(Cc1cccc(S(=O)(=O)O)c1)c1ccc(C(=C2C=CC(=[N+](CC)Cc3cccc(S(=O)(=O)O)c3)C=C2)c2ccccc2S(=O)(=O)[O-])cc1		inactive

Source: PubChem BioAssay (EPA / NIEHS)
